Paper PMC4102417

Tested on: murine 3T3 fibroblasts
Test: primary screen, percent viability or growth; higher = less effect of the substance
Experimental: Similarly, for measuring the cytotoxicity concentration (CC50) for 3T3 fibroblast cells, cultures were incubated with drugs for 72 hours and developed using Alamar Blue (Alamar Biosciences Inc, Sacramento, CA) as previously described.

SMILES	Mammalian (3T3) cell % growth at 10 uM [%]
CC(=O)OC1CCC2(C)C(CC(OC(C)=O)C3(C)C2CCC2(C)C(c4ccoc4)OC(=O)C4OC423)C1(C)C (stereo not shown)	96.7
CC(C)=CCc1c2c(c3occ(-c4ccc(O)c(O)c4)c(=O)c3c1O)C=CC(C)(C)O2	4.1
Clc1ccccc1C(c1ccccc1)(c1ccccc1)n1ccnc1	100
C=C1C(=O)O[C@H]2[C@H]1CC/C(C)=C/CC[C@@]1(C)O[C@@H]21	0.7
COc1cc(-c2cc(=O)c3c(O)c(OC)c(OC)c(OC)c3o2)cc(OC)c1OC	4
C=CC(C)(O)CCC1C(=C)CC(OC(C)=O)C2C(C)(C)CCCC12C (stereo not shown)	63.7
O[C@H]1[C@H]2c3cc4c(cc3CN3CCC(=C[C@@H]1O)[C@H]23)OCO4	29.6
NCCc1ccc(O)c(O)c1	2.4
CC1(C)C(=O)C=CC2(C)C1CC(O)C1(C)C2CCC2(C)C(c3ccoc3)OC(=O)C3OC321 (stereo not shown)	76
COc1ccc(-c2cc(=O)c3ccccc3o2)cc1OC	86.4
O=c1cc(-c2ccccc2)oc2cc(O)c(O)c(O)c12	4.9
Cc1cccc2c3c(ccc12)C1=C(C(=O)C3=O)[C@@H](C)CO1	77.1
COc1ccc2cc3[n+](cc2c1OC)CCc1cc2c(cc1-3)OCO2	75.8
CC(=O)OC1CCC2(C)C3=C(CCC2C1(C)C)C1(C)CCC(C(C)CCC=C(C)C)C1(C)CC3 (stereo not shown)	87.6
O=C(CCCN1CCC2(CC1)C(=O)NCN2c1ccccc1)c1ccc(F)cc1	94.7
CCN(CC)CCCC(C)Nc1c2ccc(Cl)cc2nc2ccc(OC)cc12.Cl.Cl (stereo not shown)	5.3
CSc1ccc2c(c1)C(N1CCN(C)CC1)Cc1ccccc1S2.O=C(O)/C=C\C(=O)O (stereo not shown)	69.6

SMILES	Mammalian (3T3) cell % growth at 10 uM [%]
COc1ccc(-c2cc(=O)c3c(O)cc(O)cc3o2)cc1	77.4
C#C[C@]1(O)CC[C@H]2[C@@H]3CCC4=Cc5oncc5C[C@]4(C)[C@H]3CC[C@@]21C	90.2
COc1ccc(-c2cc(=O)c3ccccc3o2)cc1	100
CC1(C)C(=O)C=CC2(C)C1=C(O)C(=O)C1(C)C2CCC2(C)C(c3ccoc3)CC3OC321 (stereo not shown)	25.5
CN1CCCC1CCOC(C)(c1ccccc1)c1ccc(Cl)cc1 (stereo not shown)	93.2
CC(C)CCC[C@@H](C)[C@H]1CC[C@H]2[C@@H]3C(=O)C=C4C[C@@H](O)CC[C@]4(C)[C@H]3CC[C@]12C	68.5
CN(C)CC/C=C1/c2ccccc2Sc2ccc(Cl)cc21	97.1
COc1ccc(Cc2nccc3cc(OC)c(OC)cc23)cc1OC.Cl	93.1
Cc1ccc(C(=O)C(C)CN2CCCCC2)cc1 (stereo not shown)	0.2
CC1(C)C(=O)C=CC2(C)C1CC(=O)C1(C)C2CCC2(C)C(c3ccoc3)OC(=O)C3OC321 (stereo not shown)	75.8
CC(C)C[C@H]1C(=O)N2CCC[C@H]2[C@]2(O)O[C@](NC(=O)[C@@H]3C=C4c5cccc6[nH]c(Br)c(c56)C[C@H]4N(C)C3)(C(C)C)C(=O)N12.CS(=O)(=O)O	92.1
CC1(C)C(=O)C2OC2C2(C)C1CC(O)C1(C)C2CCC2(C)C(c3ccoc3)OC(=O)C3OC321 (stereo not shown)	77.3
Oc1ccc2c(c1)OC[C@]1(O)Cc3cc(O)c(O)cc3[C@H]21	3.6
CN1CCC(=C2c3ccccc3CCc3sccc32)CC1.O=C(O)CC(O)C(=O)O	86.5
COc1cc([C@@H]2c3cc4c(cc3[C@@H](O[C@@H]3O[C@@H]5CO[C@@H](c6cccs6)O[C@H]5[C@H](O)[C@H]3O)[C@H]3COC(=O)[C@H]23)OCO4)cc(OC)c1O	50.4
COc1ccc2c(c1)OC/C(=C/c1ccc(OC)c(O)c1)C2=O	8.8
CNCCC(Oc1ccc(C(F)(F)F)cc1)c1ccccc1.Cl (stereo not shown)	100
